Assay results reported in PubChem BioAssay (NCI).
This is part of a sample that, as a whole, favours compounds with a hit. Of some 83,000 tested, about 20% had one in any assay.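 Percent growth is the endpoint: 0 to 100 indicates growth inhibition (40 means 60% inhibition), 0 means no net growth, and negative values indicate cell death.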 The source made the active and inactive calls. The calls were made as follows: active = growth percent below 10; inactive = the rest.

What was measured:
Assay in all cases: NCI-60 one-dose screen, 48 h (100 = growth as untreated, 0 = no growth, -100 = all killed)
SR leukemia = conditions: 10 µM unless noted
OVCAR-8 ovarian = conditions: 10 µM unless noted
OVCAR-5 ovarian = conditions: 10 µM unless noted
OVCAR-4 ovarian = conditions: 10 µM
IGROV1 ovarian = conditions: 10 µM unless noted
OVCAR-3 ovarian = conditions: 10 µM unless noted
HS 578T breast = conditions: 10 µM unless noted
NCI/ADR-RES ovarian = conditions: 10 µM unless noted
T-47D breast = conditions: 10 µM unless noted
BT-549 breast = conditions: 10 µM unless noted
MDA-MB-435 melanoma = conditions: 10 µM unless noted
SW-620 colon = conditions: 10 µM unless noted
MCF7 breast = conditions: 10 µM unless noted
HCT-116 colon = conditions: 10 µM unless noted
HCC-2998 colon = conditions: 10 µM unless noted
KM12 colon = conditions: 10 µM unless noted
SK-OV-3 ovarian = conditions: 10 µM unless noted

Measured: growth

CC(C)(C)c1cc(C(=O)Nc2cc3ccccc3cc2C(=O)NCCN)cc(C(C)(C)C)c1
inactive: BT-549 breast 82.2%
active: SR leukemia -58.9% | OVCAR-8 ovarian -37.1% | OVCAR-5 ovarian -58.4% | OVCAR-4 ovarian -81.6% | IGROV1 ovarian -55% | OVCAR-3 ovarian -96% | HS 578T breast -36.6% | NCI/ADR-RES ovarian -62.3% | T-47D breast -69% | MDA-MB-435 melanoma -88.3% | SW-620 colon -66.4% | MCF7 breast -85.6% | HCT-116 colon -91.8% | HCC-2998 colon -86.5% | KM12 colon -94.5%

O=[N+]([O-])c1cc([N+](=O)[O-])c(C(F)(F)F)cc1NN=C(c1ccc(O)cc1)c1ccc(O)cc1
active: OVCAR-8 ovarian -49.9% | OVCAR-5 ovarian -6.51% | SK-OV-3 ovarian -23.1% | NCI/ADR-RES ovarian -19.9% | MCF7 breast -10.1% | HCT-116 colon -82.4% | HCC-2998 colon -55.5%
inactive: SR leukemia 66.1% | OVCAR-4 ovarian 81.3% | OVCAR-3 ovarian 96.3% | HS 578T breast 108% | BT-549 breast 132% | MDA-MB-435 melanoma 99.1% | SW-620 colon 106% | KM12 colon 84%

CCC(C)[C@H](NC(=O)NC(=O)NC(=O)CI)C(=O)OC (stereo not given in full)
inactive: OVCAR-8 ovarian 88.1% | OVCAR-5 ovarian 94.3% | OVCAR-4 ovarian 63.6% | SK-OV-3 ovarian 88.4% | IGROV1 ovarian 80.7% | HS 578T breast 84.9% | NCI/ADR-RES ovarian 98.4% | T-47D breast 38.5% | MDA-MB-435 melanoma 69.5% | MCF7 breast 42.1% | HCT-116 colon 65.2% | HCC-2998 colon 103% | KM12 colon 100%
active: SR leukemia -40.7% | OVCAR-3 ovarian -39.5% | SW-620 colon 9.41%

O=C1Nc2ccccc2/C1=C/C(=O)c1ccc(N2CCCC2)cc1
inactive: SR leukemia 15.2% | OVCAR-5 ovarian 75.6% | SK-OV-3 ovarian 70.9% | IGROV1 ovarian 15.9% | T-47D breast 40.5% | BT-549 breast 107% | MCF7 breast 17.8% | HCT-116 colon 103% | HCC-2998 colon 77.9% | KM12 colon 15.1%
active: OVCAR-8 ovarian -12.7% | OVCAR-3 ovarian -17.6% | NCI/ADR-RES ovarian -23.8% | MDA-MB-435 melanoma -51.9% | SW-620 colon 5.46%

Nc1nc(Nc2ccccc2)c2ncn(Cc3cc4c(cc3Br)OCO4)c2n1
inactive: SR leukemia 10.5% | OVCAR-5 ovarian 32.1% | OVCAR-4 ovarian 40.6% | SK-OV-3 ovarian 11.5% | IGROV1 ovarian 37.5% | HS 578T breast 34.1% | T-47D breast 72.3% | SW-620 colon 20.5% | MCF7 breast 12.4% | HCC-2998 colon 23% | KM12 colon 11.6%
active: OVCAR-8 ovarian 6.21% | OVCAR-3 ovarian 2.58% | NCI/ADR-RES ovarian 8.6% | MDA-MB-435 melanoma -16.9% | HCT-116 colon 7.79%

O=C1/C(=C/c2ccc(OCc3ccccc3)cc2)Oc2cc(OCCN3CCCCC3)ccc21
inactive: SR leukemia 13.3% | OVCAR-8 ovarian 89.8% | OVCAR-5 ovarian 88.8% | OVCAR-4 ovarian 61.2% | SK-OV-3 ovarian 104% | IGROV1 ovarian 87% | OVCAR-3 ovarian 88.1% | NCI/ADR-RES ovarian 79.2% | T-47D breast 63.4% | BT-549 breast 85.3% | MDA-MB-435 melanoma 54.7% | SW-620 colon 71.1% | MCF7 breast 65.2% | HCT-116 colon 52.3% | HCC-2998 colon 90.5% | KM12 colon 82.3%

COc1cc(Cl)cc(-c2nn(C(=O)NS(=O)(=O)c3ccccc3)cc2-c2ccncc2)c1
inactive: SR leukemia 87.6% | OVCAR-8 ovarian 33.1% | OVCAR-5 ovarian 96.5% | SK-OV-3 ovarian 83.2% | IGROV1 ovarian 92.1% | OVCAR-3 ovarian 104% | NCI/ADR-RES ovarian 97.5% | T-47D breast 92.5% | BT-549 breast 36.9% | MDA-MB-435 melanoma 91% | SW-620 colon 114% | MCF7 breast 99.8% | HCT-116 colon 93.7% | KM12 colon 102%

Oc1cc(Nc2ccnc3cc(Cl)ccc23)c2ncccc2c1
inactive: SR leukemia 37% | OVCAR-8 ovarian 70.3% | OVCAR-5 ovarian 104% | OVCAR-4 ovarian 44.4% | SK-OV-3 ovarian 85.4% | IGROV1 ovarian 94.3% | OVCAR-3 ovarian 81% | HS 578T breast 62.1% | NCI/ADR-RES ovarian 51.8% | T-47D breast 52.1% | MDA-MB-435 melanoma 70% | SW-620 colon 66.6% | MCF7 breast 61% | HCT-116 colon 69.3% | HCC-2998 colon 112% | KM12 colon 87.6%

COc1cc2c(c(Br)c1N)-c1cc(Br)c(N)cc1C2=O
inactive: SR leukemia 47.2% | OVCAR-8 ovarian 29.1% | OVCAR-5 ovarian 16.3% | OVCAR-4 ovarian 22.2% | SK-OV-3 ovarian 74.5% | IGROV1 ovarian 31.9% | OVCAR-3 ovarian 83.4% | HS 578T breast 38.1% | NCI/ADR-RES ovarian 47.8% | T-47D breast 18.4% | BT-549 breast 77.9% | SW-620 colon 75.3% | HCT-116 colon 62.9% | HCC-2998 colon 52.1% | KM12 colon 66.6%
active: MCF7 breast 3.68%
